In PubChem BioAssay (NCI):
Compounds without any hit were thinned out: in the full panel of roughly 83,000, 20% have a hit.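 Single-dose data. Exposure time 48 hours. Values below 10 considered active.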 The source made the active and inactive calls.

Key:
Test in all cases: NCI-60 one-dose screen, 48 h (100 = growth as untreated, 0 = no growth, -100 = all killed)
Conditions in all cases: 10 µM unless noted
[1] = tested on: SR leukemia
[2] = tested on: RPMI-8226 leukemia
[3] = tested on: OVCAR-8 ovarian
[4] = tested on: OVCAR-5 ovarian
[5] = tested on: OVCAR-4 ovarian
[6] = tested on: SK-OV-3 ovarian
[7] = tested on: IGROV1 ovarian
[8] = tested on: OVCAR-3 ovarian
[9] = tested on: HS 578T breast
[10] = tested on: NCI/ADR-RES ovarian
[11] = tested on: T-47D breast
[12] = tested on: BT-549 breast
[13] = tested on: MDA-MB-435 melanoma
[14] = tested on: SW-620 colon
[15] = tested on: MCF7 breast
[16] = tested on: HCT-116 colon
[17] = tested on: HCC-2998 colon
[18] = tested on: KM12 colon

Measured: growth

O=C(Nc1ccc2c(c1)-c1ccccc1C2)C1CC(=O)N(c2ccc3c(c2)OCO3)C1 (stereo not drawn)
inactive: [1] 77.2% [50 µM] | [2] 81.8% [50 µM] | [3] 28.5% [50 µM] | [4] 83.5% [50 µM] | [6] 76.1% [50 µM] | [7] 80.5% [50 µM] | [8] 31.3% [50 µM] | [9] 31.7% [50 µM] | [10] 58.9% [50 µM] | [11] 52.8% [50 µM] | [12] 80.3% [50 µM] | [13] 70.7% [50 µM] | [14] 75.2% [50 µM] | [15] 65.6% [50 µM] | [16] 36.8% [50 µM] | [17] 81% [50 µM] | [18] 51.2% [50 µM]
active: [5] 2.45% [50 µM]

O=c1c(/C=C/c2c(O)ccc3ccccc23)nnc2sc(-c3cccc([N+](=O)[O-])c3)nn12
inactive: [1] 28.3% | [2] 57.3% | [3] 22.4% | [4] 82.1% | [5] 25.5% | [6] 46% | [7] 43.1% | [8] 15.2% | [9] 68.3% | [10] 29.4% | [11] 33.6% | [12] 65.1% | [13] 47.5% | [14] 32.5% | [15] 27.4% | [16] 10.5% | [17] 60.9% | [18] 37.2%

COC(CCP(=O)(c1ccccc1)c1ccccc1)(C(=O)c1ccccc1)c1ccccc1 (stereo not drawn)
inactive: [3] 77% | [4] 84.1% | [5] 61.3% | [6] 83.5% | [8] 77.1% | [9] 83.5% | [10] 57.7% | [11] 47.6% | [12] 60.4% | [13] 71.4% | [14] 76% | [15] 35.1% | [16] 45.5% | [17] 72.7% | [18] 57.3%
active: [1] -8.14% | [2] 4.88% | [7] -19.4%

COc1ccc(/C=N/NC(=O)Cn2nnc3ccccc32)cc1
inactive: [1] 96% | [2] 101% | [3] 96.7% | [4] 104% | [5] 115% | [6] 95.5% | [7] 95.9% | [8] 95% | [9] 77.6% | [10] 104% | [11] 92.1% | [12] 107% | [13] 98.2% | [14] 92.9% | [15] 86.4% | [16] 93.7% | [17] 116% | [18] 90.7%

COc1cc2cc(Oc3ccc(NC(=O)Nc4ccc(F)c(C(F)(F)F)c4)cc3)c(C)nc2cc1OCCN1CCCCC1
active: [1] -46.1% | [2] -25.8% | [3] -55.5% | [5] 0.714% | [8] -92.5% | [13] -92.5% | [14] -76.2% | [15] -75% | [16] -89.8% | [18] -79.9%
inactive: [4] 127% | [6] 115% | [7] 34.7% | [9] 102% | [10] 74.7% | [11] 78.5% | [12] 85.3% | [17] 96.9%

C#CC#CC#CC#CC#CC#CC#CC#CC[C@@H]1OC[C@H](COC(=O)O[C@@H](C(=O)O[C@H]2C[C@@]3(O)[C@@H](OC(=O)c4ccccc4)[C@@H]4[C@]5(OC(C)=O)CO[C@@H]5C[C@H](O)[C@@]4(C)C(=O)[C@H](OC(C)=O)C(=C2C)C3(C)C)[C@@H](NC(=O)c2ccccc2)c2ccccc2)O1
inactive: [1] 20.5% | [3] 33.8% | [4] 24.3% | [5] 62.9% | [6] 51.7% | [7] 32.6% | [10] 102% | [11] 39.1% | [12] 34.6% | [14] 28.5% | [15] 18% | [16] 12.5% | [17] 19.7%
active: [2] 9.65% | [8] 7.3% | [9] 5.42% | [13] -63.1% | [18] 9.33%

Oc1ccc(Cc2ccc(O)c3ncccc23)c2cccnc12
active: [1] 9.74% | [2] 8.21% | [6] -17.2% | [7] 7.8% | [11] -3.14% | [15] 3.18%
inactive: [3] 12.6% | [4] 21.6% | [5] 14.2% | [8] 14.1% | [9] 36.6% | [10] 20.2% | [12] 29.4% | [13] 12.6% | [14] 16.7% | [16] 15.2% | [17] 19.2% | [18] 15.8%

CN(C)c1ccc(/C=N/NC(=O)CSc2nc3sc4c(c3c(=O)n2-c2ccccc2)CCCCC4)cc1
inactive: [1] 22.7% | [2] 76.8% | [3] 20.6% | [4] 50.7% | [5] 19.7% | [6] 67.1% | [7] 36.5% | [8] 12% | [9] 23.9% | [10] 59.1% | [11] 61.5% | [12] 71.2% | [13] 33.2% | [14] 27.2% | [15] 35% | [17] 39.4% | [18] 38.5%
active: [16] 7.89%

CCCS(=O)(=O)Nc1cccc(Nc2ncnc3cc(NC(=O)CCl)ccc23)c1Cl
inactive: [9] 10.5% | [10] 49.9%
active: [1] 2.37% | [2] -32.1% | [3] 0.271% | [4] -65% | [5] -38.3% | [6] -4.59% | [7] -52.6% | [8] -85.3% | [11] -41.8% | [12] -68.2% | [13] -46.9% | [14] -33.6% | [15] -13% | [16] -27.9% | [17] 4.99% | [18] -32.2%

CN1CCN(Cc2ccc(NC(=O)c3cncc(C#Cc4cnc(N)c5ncccc45)c3)cc2Cl)CC1
inactive: [2] 73.1% | [3] 101% | [4] 95.1% | [5] 104% | [6] 109% | [7] 110% | [8] 116% | [9] 80.1% | [10] 74.9% | [11] 121% | [12] 105% | [13] 94.2% | [15] 65.6% | [16] 14.6% | [17] 106% | [18] 23%
active: [1] -1.93% | [14] 2.96%

O=C(Nc1cccc2c1C(=O)c1cccc(NC(=O)c3ccc(C(=O)Nc4cccc5c4C(=O)c4cccc(NC(=O)c6ccccc6)c4C5=O)cc3)c1C2=O)c1ccccc1
inactive: [2] 105% | [3] 98.1% | [4] 91.1% | [5] 98.9% | [6] 99.4% | [7] 41.1% | [8] 106% | [9] 99.5% | [10] 101% | [11] 101% | [12] 72.4% | [13] 112% | [14] 99.9% | [15] 104% | [16] 104% | [17] 101% | [18] 102%
active: [1] 9.04%

COc1cc(C2=Nc3c(N)nc(N)nc3NC(c3cccc(Nc4ccnc5cc(C(F)(F)F)ccc45)c3)C2)cc(OC)c1OC (stereo not drawn)
inactive: [2] 10.8% | [3] 68.8% | [4] 129% | [5] 74.7% | [6] 88.1% | [7] 65.6% | [8] 83.5% | [9] 62.7% | [10] 95.3% | [11] 95.4% | [12] 112% | [13] 69.2% | [14] 78.7% | [15] 37.3% | [16] 48.9% | [17] 77.2% | [18] 66.4%
active: [1] 0.109%

O=C(NCCN1CCOCC1)c1cncnc1Nc1ccc2c(ccn2Cc2ccccn2)c1
inactive: [1] 111% | [2] 106% | [3] 102% | [4] 100% | [5] 106% | [6] 95.4% | [7] 106% | [8] 113% | [9] 103% | [10] 104% | [11] 98.3% | [12] 102% | [13] 99.9% | [14] 98% | [15] 97.8% | [16] 105% | [17] 100% | [18] 107%

COc1cc(NC(=O)c2cncnc2Nc2ccc3c(ccn3Cc3cccc(F)c3)c2)cc(OC)c1
active: [13] -4.76%
inactive: [1] 19.7% | [2] 63.5% | [3] 65.8% | [4] 71.7% | [5] 95.1% | [6] 67% | [7] 50.8% | [8] 23% | [9] 51% | [10] 42.1% | [11] 70.9% | [12] 68.1% | [14] 29.6% | [15] 28.2% | [16] 44.5% | [17] 72.9% | [18] 34.8%

Nc1cc(-c2ccc(Cl)cc2)nn1-c1nc(-c2ccc(Br)cc2)cs1
inactive: [1] 91.3% | [2] 100% | [3] 103% | [4] 93.7% | [5] 103% | [6] 92.4% | [7] 99.9% | [8] 106% | [9] 98% | [10] 105% | [11] 98.2% | [12] 100% | [13] 99.7% | [14] 106% | [15] 89.8% | [16] 94.4% | [17] 101% | [18] 104%

O=[N+]([O-])c1ccc(N/N=C\c2cc(Cl)ccc2O)nc1
inactive: [1] 10.6% | [2] 40.8% | [3] 32.9% | [4] 88.8% | [5] 36.1% | [6] 46.6% | [7] 30.4% | [8] 48.5% | [9] 64.2% | [10] 17.4% | [11] 25.4% | [12] 42.4% | [13] 48.7% | [14] 32.4% | [15] 16% | [16] 16.7% | [17] 42% | [18] 29%
